# Screening data as filed in PubChem BioAssay.
# Sampled rows, rich in hits. Any-hit rate of the full collection: about 19%.
# Pf growth 48h = P. falciparum growth inhibition at 48 hours (one generation) | P. falciparum luciferase growth in erythrocytes, 48 h | Potency, µM (titrated, usually from 28.7 µM), without a hit: at the top dose activity change, negative = inhibition, most hits filed as inhibitors | 310,000 tested, 5.9% active | AID 504832; note: potency is the fitted concentration of half-maximal effect; % is set by controls: 0 for no effect and ±100 for the full control effect
#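 Firefly luciferase activity from engineered P. falciparum reports growth; inhibitors lower the luminescent signal. Cultures contained 2% hematocrit erythrocytes at 0.1% final parasitemia.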
# Shiga inhibitor = blocks Shiga toxin action in Vero cells; 290,000 tested, 9.2% active; inhibition, % at 38.7 µM; Vero cells, Shiga toxin protein synthesis inhibition reporter; in the data active = inhibition mostly above about 28%, no sharp cut-off; inactive = mostly below about 43%; note: 0% is about no effect
# AMA1-RON2 inh = disrupts binding of P. falciparum AMA1 to RON2 | 360,000 tested, 0.2% active | AID 720542 | AlphaScreen AMA1-biotinylated RON2 peptide binding | Potency, µM (highest dose often 58.2 µM), for the others: top-dose activity change, negative = inhibition, actives largely listed as inhibitors;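 note: potency is the fitted concentration of half-maximal effect; 0% = vehicle wells and -100% = peptide control; nearly all actives have a fitted effect of over 45% in size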
#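 AMA1 (3D7) with his tag at 25 nM final met compounds first, then biotinylated RON2 peptide at 25 nM; detection used donor plus acceptor beads, 10 µg/mL apiece, read by AlphaScreen after 30 min at room temperature.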
# SARS PLP yeast = SARS-CoV PLP inhibition in yeast. S. cerevisiae expressing SARS-CoV PLpro, growth rescue. 330,000 tested, 0.19% active. Potency, µM (highest dose often 32.9 µM), without a hit: at the highest dose activity, positive = growth rescue, actives largely listed as activators. AID 485353; calls by dose curve; note: potency is the fitted concentration of half-maximal effect; 0% is about no effect; nearly all actives have a fitted effect of over 55% in size
# CHX counter = affects cycloheximide protein synthesis inhibition readout, counter-screen | cell reporter, cycloheximide protein synthesis inhibition counterscreen | max response, % | 300,000 tested, 12% active | AID 2314; in the data active = max response mostly above about 13%, no sharp cut-off; inactive = mostly below about 14%; note: read at 38.3 µM for the half of the compounds with a filed dose; 0% is about no effect
# Pf growth 96h = P. falciparum growth inhibition at 96 hour, primary screen for plastid delayed-death inhibitors. P. falciparum luciferase reporter growth, 96 h. Potency, µM (highest dose often 28.7 µM), inactives show at the top dose activity change, negative = inhibition, usual class: inhibitors. 320,000 tested, 6.9% active. AID 504834; note: potency is the fitted concentration of half-maximal effect; % is set by controls: 0 for no effect and ±100 for the full control effect
#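 Readout is luminescence from an integrated firefly luciferase in P. falciparum. Red cells, 2% hematocrit and 0.05% parasitemia final, were cultured with compound through two parasite generations (96 hours) at 37 C, 5% CO2.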
# * hit, by the source's call; ? = inconclusive; nt = no result shown; + = active, no number; [ ] = another dose, or the depositor's remark. Unless noted, calls come from the whole dose curve; as a rule, active = well fitted curve in the direction sought with a large enough effect; inconclusive = small, poorly fitted or top-dose-only effect, or another doubt; inactive = no such curve, though single readings can be large; an effect the other way counts as inactive or inconclusive.
SMILES,Pf growth 48h,Shiga inhibitor,AMA1-RON2 inh,SARS PLP yeast,CHX counter,Pf growth 96h
Cc1ccc(CNC(=O)CN2C(=O)C3(OCCCO3)c3ccccc32)cc1,-4%,-11,-3%,0%,-3,10µM*
COc1ccc(CCN(Cc2cc3cc(C)cc(C)c3nc2Cl)C(=O)C2CC2)cc1,?,-13,-1%,-12%,3,?
Cc1cc(C)cc(NC(=O)c2ccccc2CC[N+](=O)[O-])c1,?,13,-1%,1%,6,4%
Cc1cc(C)nc(Nc2ccccc2Br)n1,22%,-10,10%,-6%,-2,?
O=C1c2ccccc2NC(c2ccc(O)c(O)c2)N1c1ccccc1Cl (stereo not drawn),7%,41*,54%,2%,27*,-9%
Cc1ccc(NC(=O)COCC(=O)Nc2ccc(C)cc2)cc1,23%,-2,6%,-4%,-2,-14%
COc1cccc(CN(C)C(=O)c2cccc(S(=O)(=O)N3CCN(c4ccccc4)CC3)c2)c1OC,nt,nt,-7%,nt,nt,nt
COc1ccc(CC(=O)Nc2ccc(F)c(F)c2F)cc1S(=O)(=O)N1CCOCC1,12µM*,nt,-5%,0%,nt,?
NS(=O)(=O)c1ccc(NC(=S)NC(=O)/C=C/c2ccco2)cc1,23%,-13,?,-7%,1,?
CCOC(=O)C1(Cc2cccc(Cl)c2)CCCN(C(=O)C(C)(C)C)C1 (stereo not drawn),-13%,45,-4%,-3%,27*,121%
Cc1cccc(NC(=O)CC(C)S(=O)(=O)c2ccc3c(c2)NC(=O)CO3)c1C (stereo not drawn),?,10,-4%,8%,3,?
O=C(NCc1cccs1)C1CC(c2ccccc2O)=NO1 (stereo not drawn),26%,51*,12%,-6%,27*,nt
CSCCNC(=O)C1(C)CCN1C(=O)CCc1ccccc1 (stereo not drawn),nt,nt,0%,nt,nt,nt
Cc1nc(CN2CCN(C(=O)c3ccc(C(C)(C)C)cc3)CC2)cs1,nt,30,0%,9%,12,12µM*
O=C(COc1ccc(Cl)cc1)c1ccc(O)cc1O,20%,69*,0%,-3%,25*,110%
Cc1ccc2nc(C(=O)N3CCc4c([nH]c5ccccc45)C3c3ccccn3)cn2c1 (stereo not drawn),11%,-10,-5%,1%,-4,9.3µM*
CC(=O)c1sc(NCc2ccccc2)nc1C,34%,43,-7%,-4%,31*,2%
COc1ccc(/C=N/Nc2nc(=O)[nH]nc2C)cc1[N+](=O)[O-],25%,6,51%,-14%,7,?
NCCNC[C@@H]1COC2(CCCCCCCCCCC2)O1,8.3µM*,8,63%,-3%,0,7.4µM*
CC1=C(C(=O)Nc2ccccc2C)C(c2ccc(C)o2)n2c(s/c(=C/c3ccccc3)c2=O)=N1 (stereo not drawn),2.9µM*,12,-11%,-2%,-2,nt
CCOc1cc2[nH]c(=S)n(Cc3ccc(C(=O)NCC(OC)OC)cc3)c(=O)c2cc1OCC,?,-16,1%,?,-4,?
C/C(=N\NC(=O)c1ccncc1)c1cccs1,149%,63*,22%,-1%,48*,?
CCN(CC)C(=O)C1=C(C)NC(=S)NC1c1cn(-c2ccccc2)nc1-c1ccc(Cl)cc1 (stereo not drawn),4.1µM*,-5,31%,4%,-4,?
CC(=O)Nc1cc(C(=O)OCC(=O)c2ccccc2)ccc1C,153%,+,-18%,1%,35*,202%
CCCCN(C(=O)c1ccc2c(c1)OCO2)c1c(N)n(CC(C)C)c(=O)[nH]c1=O,8%,nt,-3%,0%,nt,-7%
CN(CC(=O)Nc1ccc(N2CCOCC2)cc1)C(=O)c1cc2c(s1)CCCC2,36%,nt,0%,-4%,nt,44%
Cc1ccccc1CN1CCN(C(=O)CC(C)C)CC1,31%,nt,8%,-7%,-2,10µM*
